# Experimental data taken from PubChem BioAssay (NCATS).
# Results filed as inconclusive are left out. A call without a number means that no potency is given here. Calls of active or inactive are those of the source. Unless noted, calls follow the shape of the dose curve; as a rule, active = well fitted curve in the direction sought with a large enough effect; inconclusive = small, poorly fitted or top-dose-only effect, or another doubt; inactive = no such curve, though single readings can be large; an effect the other way counts as inactive or inconclusive.
# Assays:
# [1] = Validation of Assay for Modulators of Lamin A Splicing (AID 1459; active = well fitted curve in the direction sought with a large enough effect in the signal ratio; the % refers to the signal ratio;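 also: cells exposed to compound for two days before reading; ratio rise marks activators and ratio drop marks inhibitors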)
# Method in brief: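 S3 HeLa stably expressing lamin A-EGFP splicing minigene and DsRed2, 600 cells/well in Opti-MEM with 2% FBS, treated 48 h at 37C; laser-scanning cytometry gives GFP/RFP total intensity ratio; ancitabine positive control, 0.5% DMSO vehicle.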
# [2] = qHTS Assay for Lipid Storage Modulators (AID 1519; calls by dose curve); details: Drosophila S3 cells, BODIPY lipid droplet/cell ratio, laser cytometry, cells loaded with oleic acid
# Method in brief: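 Cells seeded at 5,000 per well were treated with compounds over a concentration series and loaded with oleic acid (400 uM, as added). Lipid droplet fluorescence (488 nm excitation, 500-530 nm channel) was read by laser-scanning cytometry and normalized to 20 uM Triacsin C.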
# [3] = molecular target: DNA repair nuclease/redox regulator APEX1 (Homo sapiens) (UniProt P27695); experiment: qHTS Validation Assay for Inhibitors of the Human Apurinic/apyrimidinic Endonuclease 1 (APE1) (AID 1705;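 also: TAMRA fluorescence gain over two minutes as APE1 cuts a quenched THF abasic duplex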)
# Chain of DNA repair nuclease/redox regulator APEX1 (Homo sapiens) (P27695 whole entry, looked up): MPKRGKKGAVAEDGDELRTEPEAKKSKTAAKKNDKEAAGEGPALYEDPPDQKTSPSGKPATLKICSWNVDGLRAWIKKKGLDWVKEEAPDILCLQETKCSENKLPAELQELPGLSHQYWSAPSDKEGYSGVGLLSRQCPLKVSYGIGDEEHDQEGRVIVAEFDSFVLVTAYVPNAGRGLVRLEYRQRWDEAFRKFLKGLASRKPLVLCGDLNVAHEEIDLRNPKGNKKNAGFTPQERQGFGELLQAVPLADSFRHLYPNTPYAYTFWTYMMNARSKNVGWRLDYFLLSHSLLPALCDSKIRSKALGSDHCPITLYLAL
# Method in brief: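 Fluorogenic double-stranded THF abasic-site substrate (5'-TAMRA/3'-BHQ-2), 50 nM final. Enzyme preincubated with compound 15 min at room temperature, then substrate added. Kinetic fluorescence (ex 525/em 598 nm) read three times at 60 s intervals; activity taken as third-minus-first read difference.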
# [4] = Counterscreen for APE1 Inhibitors: Fluorescent Dye Displacement Validation Assay (AID 1707)
# Method in brief: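 Signal: ThO fluorescence (ex 480 nm/em 540 nm) on binding 50 nM dsDNA; displacement by test compound reduces it. Conditions: 250 nM dye, 50 mM Tris-HCl pH7.5, 2 mM MgCl2, 50mM NaCl, 0.01% Tween-20.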
# [5] = molecular target: Endonuclease 4 (Escherichia coli (strain K12)) (UniProt P0A6C1); experiment: Counterscreen for APE1 Inhibitors: qHTS Validation Assay for Inhibitors of Endonuclease IV (AID 1708)
# Method in brief: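 Incision of a double-stranded 50 nM TAMRA/BHQ-2 abasic substrate was followed kinetically (525/598 nm, reads every 60 s) after 15 min enzyme–compound preincubation with 2 nM EndoIV in pH 7.5 Tris buffer with MgCl2, DTT and Tween-20; concentration-response format.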
# [6] = qHTS for differential inhibitors of proliferation of Plasmodium falciparum line 7G8 (AID 1815);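 also: parasite growth measured after three days of incubation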
# [7] = qHTS for differential inhibitors of proliferation of Plasmodium falciparum line GB4 (AID 1816); details: Potency: Plasmodium falciparum GB4 proliferation inhibition;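 also: parasite growth measured after 72 h incubation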
# [8] = qHTS for differential inhibitors of proliferation of Plasmodium falciparum line 3D7 (AID 1876); also: potency is read from the fitted curve at half-maximal effect
# [9] = qHTS for differential inhibitors of proliferation of Plasmodium falciparum line D10 (AID 1877);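 also: parasites grown with compound for 72 h before DNA staining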
# [10] = qHTS for differential inhibitors of proliferation of Plasmodium falciparum line Dd2 (AID 1882); details: Potency: Plasmodium falciparum Dd2 proliferation inhibition; also: nearly all actives have a fitted effect of over 65% in size
# Method in brief: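 SYBR Green DNA fluorescence (ex 485, em 535 nm) after overnight lysis quantifies parasite growth; compound exposure lasted 72 h at 37 C on infected red cells at 2.5% hematocrit, 0.3% parasitemia (final). Artemisinin 0.29 uM and vehicle wells define normalization.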
# [11] = qHTS for differential inhibitors of proliferation of Plasmodium falciparum line HB3 (AID 1886); details: Potency: Plasmodium falciparum HB3 proliferation inhibition;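 also: parasites grown with compound for 72 h before SYBR Green readout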
# [12] = qHTS Assay for Modulators of Human Peripheral Myelin Protein 22 (PMP22) Expression/Activity (AID 1967; active = well fitted curve in the direction sought with a large enough effect in the signal ratio; the % refers to the signal ratio)
# Method in brief: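 Mouse MSC80 Schwann cells carrying Pmp22 promoter–green click beetle luciferase plus EF-alpha–red luciferase control, dosed 24 h at 37 °C. Dual-filter luminescence, overlap-corrected; %Activity from green/red ratio normalised to untreated cells, concentration-response curves fitted.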
# [13] = molecular target: Ferritin light chain (Equus caballus) (UniProt P02791); experiment: qHTS Validation Assay for Identification of Novel General Anesthetics (AID 2323)
# Chain of Ferritin light chain (Equus caballus) (P02791 2-175 limits assumed): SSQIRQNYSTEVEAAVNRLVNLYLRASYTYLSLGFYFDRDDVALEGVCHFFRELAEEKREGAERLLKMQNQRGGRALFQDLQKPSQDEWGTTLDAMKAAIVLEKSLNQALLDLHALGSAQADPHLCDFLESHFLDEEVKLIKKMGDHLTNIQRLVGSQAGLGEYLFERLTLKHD
# Method in brief: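 Horse-spleen apoferritin (10 uM) in PBS with 50% saturated 1-aminoanthracene; compounds pin-transferred, 10 min at room temperature. Fluorescence read at 380/535 nm, normalized to free 1-AMA and 1-AMA/apoferritin values; four-parameter Hill fit.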
# [14] = molecular target: ATP-dependent DNA helicase Q1 (Homo sapiens) (UniProt P46063); experiment: qHTS Validation Assay for Inhibitors of RecQ-Like Dna Helicase 1 (RECQ1) (AID 2353)
# Chain of ATP-dependent DNA helicase Q1 (Homo sapiens) (P46063 whole entry, looked up): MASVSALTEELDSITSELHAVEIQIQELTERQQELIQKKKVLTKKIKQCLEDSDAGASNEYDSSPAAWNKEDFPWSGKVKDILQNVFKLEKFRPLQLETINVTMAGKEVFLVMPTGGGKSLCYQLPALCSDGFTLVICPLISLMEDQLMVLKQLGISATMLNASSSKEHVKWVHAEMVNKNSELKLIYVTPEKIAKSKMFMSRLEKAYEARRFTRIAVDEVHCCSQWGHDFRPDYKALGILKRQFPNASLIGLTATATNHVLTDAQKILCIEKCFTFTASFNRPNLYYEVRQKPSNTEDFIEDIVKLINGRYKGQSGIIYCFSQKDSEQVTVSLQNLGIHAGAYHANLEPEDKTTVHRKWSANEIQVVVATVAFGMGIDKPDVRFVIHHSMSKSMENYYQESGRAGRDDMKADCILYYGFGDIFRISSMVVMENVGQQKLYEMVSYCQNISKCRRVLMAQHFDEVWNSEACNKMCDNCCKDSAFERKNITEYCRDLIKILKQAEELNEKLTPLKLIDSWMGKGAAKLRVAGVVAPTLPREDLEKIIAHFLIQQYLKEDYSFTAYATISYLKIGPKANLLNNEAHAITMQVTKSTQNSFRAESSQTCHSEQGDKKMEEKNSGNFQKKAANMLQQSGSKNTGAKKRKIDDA
# Method in brief: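 RECQ1T1 50 nM; forked duplex (20 bp + 30-nt ss tails) 200 nM, ATP 2 mM final; pH 8.0, 2 mM MgCl2, 2.5 ug/ml poly(dI-dC); 15 min compound preincubation; discontinuous kinetic read over 2 h at RT.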
# [15] = molecular target: RecQ-like DNA helicase BLM (Homo sapiens) (UniProt P54132); experiment: qHTS Validation Assay for Inhibitors of Bloom's syndrome helicase (BLM) (AID 2364)
# Chain of RecQ-like DNA helicase BLM (Homo sapiens) (P54132 whole entry, looked up): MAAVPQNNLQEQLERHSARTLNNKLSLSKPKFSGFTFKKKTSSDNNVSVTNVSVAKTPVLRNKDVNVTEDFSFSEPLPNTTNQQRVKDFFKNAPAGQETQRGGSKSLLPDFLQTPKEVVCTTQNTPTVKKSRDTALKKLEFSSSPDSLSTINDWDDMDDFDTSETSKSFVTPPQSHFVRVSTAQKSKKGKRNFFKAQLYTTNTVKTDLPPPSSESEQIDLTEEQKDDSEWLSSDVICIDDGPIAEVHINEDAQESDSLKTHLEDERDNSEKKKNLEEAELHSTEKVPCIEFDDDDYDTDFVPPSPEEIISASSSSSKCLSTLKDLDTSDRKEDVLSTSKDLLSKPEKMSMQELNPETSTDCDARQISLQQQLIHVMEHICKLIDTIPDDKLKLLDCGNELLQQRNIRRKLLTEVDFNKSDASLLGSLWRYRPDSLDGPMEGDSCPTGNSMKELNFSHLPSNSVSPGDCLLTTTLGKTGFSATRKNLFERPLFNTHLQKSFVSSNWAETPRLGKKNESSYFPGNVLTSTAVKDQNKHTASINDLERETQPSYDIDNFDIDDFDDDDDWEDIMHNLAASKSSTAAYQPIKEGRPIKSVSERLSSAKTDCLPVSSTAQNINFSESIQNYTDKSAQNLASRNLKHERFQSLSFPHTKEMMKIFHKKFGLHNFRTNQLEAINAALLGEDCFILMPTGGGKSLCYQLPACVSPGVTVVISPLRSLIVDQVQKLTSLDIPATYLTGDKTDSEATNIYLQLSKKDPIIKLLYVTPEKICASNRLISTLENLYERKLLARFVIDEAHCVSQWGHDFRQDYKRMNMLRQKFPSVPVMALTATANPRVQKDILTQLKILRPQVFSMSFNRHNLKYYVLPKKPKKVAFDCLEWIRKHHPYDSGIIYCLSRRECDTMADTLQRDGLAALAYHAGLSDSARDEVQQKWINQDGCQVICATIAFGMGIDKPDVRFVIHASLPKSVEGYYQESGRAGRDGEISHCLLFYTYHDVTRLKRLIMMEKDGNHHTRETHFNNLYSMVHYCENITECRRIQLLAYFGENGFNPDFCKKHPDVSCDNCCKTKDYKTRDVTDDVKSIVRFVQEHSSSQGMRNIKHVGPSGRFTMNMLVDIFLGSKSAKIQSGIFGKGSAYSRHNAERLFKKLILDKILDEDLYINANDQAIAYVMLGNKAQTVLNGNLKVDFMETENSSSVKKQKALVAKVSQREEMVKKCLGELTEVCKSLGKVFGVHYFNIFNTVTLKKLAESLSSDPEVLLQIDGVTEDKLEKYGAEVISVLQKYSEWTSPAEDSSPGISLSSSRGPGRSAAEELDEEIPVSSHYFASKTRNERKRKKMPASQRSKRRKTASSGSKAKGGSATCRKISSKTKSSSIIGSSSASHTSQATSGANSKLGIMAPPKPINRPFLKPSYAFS
# Method in brief: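 Forked 20-bp duplex substrate (200 nM, TAMRA/BHQ-2) plus 2 mM ATP added after 15 min compound preincubation with 50 nM enzyme, pH 8.0, poly(dI-dC) 2.5 ug/ml. Strand separation followed by fluorescence (525/598 nm) over 2 h, normalized to enzyme-free and DMSO controls.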
# [16] = Validation screen for inhibitors of Lassa infection (AID 463096; calls by dose curve)
# [17] = Validation screen for small molecules that induce DNA re-replication in MCF 10A normal breast cells (AID 463097); also: nearly all actives have a fitted effect of over 60% in size
# Method in brief: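 MCF 10A cells exposed to compound 48 hr at 37 C, 5% CO2, then Hoechst-stained 40 min. Laser-scanning imaging of nuclear DNA content (405 nm ex, 500-530 nm em); re-replication scored as rise in nuclei with elevated fluorescence intensity.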
# [18] = Quantitative high throughput screen for delayed death inhibitors of the malarial parasite plastid, 48 hour incubation (AID 488752); also: nearly all actives have a fitted effect of over 65% in size
# Method in brief: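 First, compound was pinned into RPMI 1640 medium containing 0.5% Albumax. Next, reporter-parasite-infected erythrocytes were added to 2% hematocrit and 0.1% parasitemia. After 48 h at 37 C under 5% CO2, luciferase detection reagent was added and luminescence read.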
# [19] = molecular target: M-phase phosphoprotein 8 (Homo sapiens) (UniProt Q99549); experiment: qHTS Validation Assay for Inhibitors for MPP8 Chromodomain Interactions with Methylated Histone Tails (AID 488949); also: top concentration of the series differs between compounds; nearly all actives have a fitted effect of over 55% in size
# Method in brief: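 MPP8 (50 nM) was pre-bound to 50 nM biotinylated H3(1-18)K9me3 peptide in PBS pH 7.4 with 0.01% Tween-20. Compounds were then added for 30 min at room temperature, and complex disruption was read by AlphaScreen with streptavidin donor and nickel-chelate acceptor beads.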
# [20] = molecular target: Transient receptor potential cation channel subfamily V member 1 (Homo sapiens) (UniProt Q8NER1); experiment: HTS Assay for Compounds that Act as Enhancers of the Vanilloid Receptor 1 (AID 488979)
# Method in brief: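 Calcium influx kinetics via Fluo-8 (480/520 nm) in TRPV1-expressing cells, 2000/well cultured overnight at 35.5C. Compound-alone read 3 min (agonist phase), followed by EC20 capsaicin challenge for 2 min (enhancer phase).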
# [21] = molecular target: Thyrotropin receptor (Homo sapiens) (UniProt P16473); experiment: qHTS Assay for Antagonists of the Thyroid Stimulating Hormone Receptor (AID 488980)
# Method in brief: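 TSHR-transfected HEK293 cells (2000/well) in HEPES-buffered HBSS with 70 uM RO 20-1724 were stimulated with 4 nM TSH (EC80, final) in the presence of compound. cAMP was measured by HTRF competition after lysis and 30 min at RT.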
# [22] = molecular target: Thyrotropin-releasing hormone receptor (Homo sapiens) (UniProt P34981); experiment: qHTS for Small Molecule Agonists and Allosteric Enhancers of Human TRH Receptor: Validation Screen for Agonists (AID 493127;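 active = calcium activation more than 3 SD above the typical response in the agonist read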;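 also: intracellular calcium rise by fluo-8 fluorescence before TRH EC20 addition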); details: TRH receptor agonist cell assay; at 2 µM; stronger effect = higher value
# Chain of Thyrotropin-releasing hormone receptor (Homo sapiens) (P34981 whole entry, looked up): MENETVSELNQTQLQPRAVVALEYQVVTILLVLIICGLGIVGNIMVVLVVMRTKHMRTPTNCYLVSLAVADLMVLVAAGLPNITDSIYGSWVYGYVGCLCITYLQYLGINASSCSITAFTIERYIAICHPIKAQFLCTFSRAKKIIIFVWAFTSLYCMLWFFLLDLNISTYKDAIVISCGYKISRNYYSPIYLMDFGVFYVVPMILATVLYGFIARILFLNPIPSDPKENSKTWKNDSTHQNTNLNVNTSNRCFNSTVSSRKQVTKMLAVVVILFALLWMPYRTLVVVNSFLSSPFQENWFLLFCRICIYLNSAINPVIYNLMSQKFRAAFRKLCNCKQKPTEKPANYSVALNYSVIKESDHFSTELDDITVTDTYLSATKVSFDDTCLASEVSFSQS
# Method in brief: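 Compounds are added by online pintool to dye-loaded TRHR cells while fluorescence is recorded every second. A rise in calcium signal during the agonist read marks activation; a later 10 nM TRH addition (EC20) serves the separate enhancer mode.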
# [23] = molecular target: Galactokinase (Homo sapiens) (UniProt P51570); experiment: qHTS Validation Assay for Inhibitors of Human Galactokinase (GALK) (AID 493189)
# Chain of Galactokinase (Homo sapiens) (P51570 whole entry, looked up): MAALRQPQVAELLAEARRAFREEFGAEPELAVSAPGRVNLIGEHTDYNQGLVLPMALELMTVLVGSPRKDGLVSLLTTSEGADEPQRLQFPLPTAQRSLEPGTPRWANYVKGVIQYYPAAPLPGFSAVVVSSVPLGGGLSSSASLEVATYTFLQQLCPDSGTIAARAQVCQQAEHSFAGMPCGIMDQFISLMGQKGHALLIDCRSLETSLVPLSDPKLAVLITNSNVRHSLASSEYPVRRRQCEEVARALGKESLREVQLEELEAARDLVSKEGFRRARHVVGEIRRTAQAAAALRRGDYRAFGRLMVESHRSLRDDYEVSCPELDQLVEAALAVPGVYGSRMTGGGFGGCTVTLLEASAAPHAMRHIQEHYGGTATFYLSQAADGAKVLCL
# Method in brief: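 GALK (5 nM) with 35 uM ATP and 100 uM galactose in HEPES pH 8.0 with MgCl2, NaCl, DTT and BSA. Reaction ran 1 h at room temperature. Residual ATP read by Kinase-Glo Plus luminescence.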
# [24] = molecular target: Voltage-gated inwardly rectifying potassium channel KCNH2 (Homo sapiens) (UniProt Q12809); experiment: qHTS Assay for Small Molecule Inhibitors of the Human hERG Channel Activity (AID 588834);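 also: top concentration of the series differs between compounds; lower thallium flux fluorescence means stronger hERG block; nearly all actives have a fitted effect of over 50% in size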
# Chain of Voltage-gated inwardly rectifying potassium channel KCNH2 (Homo sapiens) (Q12809 whole entry, looked up): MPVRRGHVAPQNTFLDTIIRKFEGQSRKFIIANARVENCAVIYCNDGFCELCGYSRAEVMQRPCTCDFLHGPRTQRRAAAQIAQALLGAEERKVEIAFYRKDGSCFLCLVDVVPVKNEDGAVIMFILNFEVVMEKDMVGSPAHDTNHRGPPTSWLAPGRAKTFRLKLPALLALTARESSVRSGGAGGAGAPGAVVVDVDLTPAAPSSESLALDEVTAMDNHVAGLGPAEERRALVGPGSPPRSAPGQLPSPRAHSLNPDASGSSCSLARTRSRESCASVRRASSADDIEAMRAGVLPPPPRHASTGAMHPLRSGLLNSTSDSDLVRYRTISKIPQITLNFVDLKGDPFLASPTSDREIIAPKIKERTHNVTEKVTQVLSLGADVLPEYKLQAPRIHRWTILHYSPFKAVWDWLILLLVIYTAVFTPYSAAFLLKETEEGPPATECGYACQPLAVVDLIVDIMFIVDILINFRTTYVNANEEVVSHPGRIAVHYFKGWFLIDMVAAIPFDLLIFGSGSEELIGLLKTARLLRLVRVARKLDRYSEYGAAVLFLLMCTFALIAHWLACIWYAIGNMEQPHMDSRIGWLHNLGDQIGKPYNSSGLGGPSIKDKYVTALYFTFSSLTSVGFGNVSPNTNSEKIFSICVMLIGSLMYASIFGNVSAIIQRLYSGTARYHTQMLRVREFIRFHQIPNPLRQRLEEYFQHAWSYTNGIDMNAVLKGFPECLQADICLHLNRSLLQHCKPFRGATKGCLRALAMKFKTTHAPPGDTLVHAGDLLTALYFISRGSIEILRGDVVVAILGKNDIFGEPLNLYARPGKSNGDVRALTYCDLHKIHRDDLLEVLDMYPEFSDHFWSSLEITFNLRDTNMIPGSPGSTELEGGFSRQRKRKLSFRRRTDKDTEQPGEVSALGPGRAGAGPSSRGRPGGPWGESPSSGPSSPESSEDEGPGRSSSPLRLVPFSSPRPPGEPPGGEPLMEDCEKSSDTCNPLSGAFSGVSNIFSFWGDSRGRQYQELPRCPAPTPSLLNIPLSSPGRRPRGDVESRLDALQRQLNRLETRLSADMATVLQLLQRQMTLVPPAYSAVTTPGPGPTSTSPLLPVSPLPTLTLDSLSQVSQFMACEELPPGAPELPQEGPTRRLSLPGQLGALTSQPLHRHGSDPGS
# Method in brief: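 Thallium serves as surrogate for K+ influx through BacMam-delivered hERG in U2OS cells. Compounds are added for about 10 minutes after dye loading; stimulation buffer then starts flux, monitored kinetically on FDSS.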
# [25] = tested on: Zika virus NS2B-NS3 protease; experiment: Primary screen GU AMC qHTS for Zika virus inhibitors (AID 1347154); also: nearly all actives have a fitted effect of over 70% in size
# Method in brief: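 Fluorogenic AMC-substrate cleavage by noncovalent NS2B-NS3 protease complex (25 nM, pH 8.0 Tris buffer with Tween 20) followed for 15 minutes at room temperature (~20% conversion). Percent inhibition from ex340/em450 signal change, fitted by 4-parameter Hill equation.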
compound,measurement,setting,value
C[N+]1(C)CCc2cc3c(cc2C1C1OC(=O)c2c1ccc1c2OCO1)OCO3 (configuration not stated),outcome,[1],inactive
same,"activity change, negative = inhibition",[2]; at 57.5 µM (top of the series),2.12% (inactive)
same,max response,[2]; measured here: cell count channel max response,1.78%
same,max response,[2]; measured here: lipid channel max response,1.49%
same,Potency,[3],inactive
same,Potency,[4],inactive
same,outcome,[5],inactive
same,Potency,[6],inactive
same,Potency,[7],inactive
same,Potency,[8],8.91 µM (active)
same,Potency,[9],inactive
same,Potency,[10],inactive
same,Potency,[11],inactive
same,outcome,[12],inactive
same,outcome,[13],inactive
same,Potency,[14],inactive
same,Potency,[15],inactive
same,Potency,[16],inactive
same,Potency,[17],inactive
same,Potency,[18],inactive
same,Potency,[19],inactive
same,outcome,[20],inactive
same,outcome,[21],inactive
same,activation,[22],0.938% (inactive)
same,outcome,[23],inactive
same,Potency,[24],inactive
same,Potency,[25],inactive
